# Source: PubChem BioAssay AID488837 (National Center for Advancing Translational Sciences (NCATS), 2010)
# Screen size: about 330,000 compounds; about 20 (0.006%) were called active. Roughly 1% stayed inconclusive and do not appear here. The call rests on the fitted dose curve; in most records, active means well fitted inhibition curve with a large enough effect; inconclusive means small, poorly fitted or top-dose-only effect, or effect the other way; inactive means flat fitted curve, though single readings scatter. The list comes from a sample in which actives are over-represented; it also holds similar structures and randomly drawn compounds. A call without a number means that no potency is given here.
# Target: Protein phosphatase EYA2 (Homo sapiens) (UniProt O00167)
# Sequence (O00167 whole entry, looked up): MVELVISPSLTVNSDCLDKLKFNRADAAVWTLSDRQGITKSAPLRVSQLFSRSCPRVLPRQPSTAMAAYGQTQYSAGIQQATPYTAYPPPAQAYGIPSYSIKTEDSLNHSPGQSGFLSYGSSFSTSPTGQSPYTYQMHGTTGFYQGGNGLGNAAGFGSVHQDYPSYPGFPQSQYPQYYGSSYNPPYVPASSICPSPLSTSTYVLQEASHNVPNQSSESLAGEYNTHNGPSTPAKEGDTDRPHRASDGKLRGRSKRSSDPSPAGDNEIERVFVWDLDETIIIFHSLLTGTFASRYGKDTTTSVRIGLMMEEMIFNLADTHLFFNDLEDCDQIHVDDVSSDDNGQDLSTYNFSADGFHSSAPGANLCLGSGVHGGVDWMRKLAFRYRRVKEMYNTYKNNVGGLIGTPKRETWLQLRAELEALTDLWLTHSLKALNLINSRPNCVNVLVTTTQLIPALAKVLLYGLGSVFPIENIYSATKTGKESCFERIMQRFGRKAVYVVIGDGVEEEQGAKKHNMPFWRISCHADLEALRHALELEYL
# Test: qHTS Assay for Inhibitors of the Phosphatase Activity of Eya2
# Settings: recombinant Eya2, OMFP fluorescence dephosphorylation (OMFP is methylfluorescein phosphate); series mostly up to 76.9 µM
# Description: The Eya family of proteins are essential co-activators of the Six1 transcription factor. Six1 is a developmental gene that is abnormally re-expressed in a large percentage of breast cancers. This over-expression plays a causal role in the initiation and metastatic development of breast cancers. The Eya family of proteins was also found to contain a unique HAD phosphatase domain with protein tyrosine phosphatase activity which can potentially play a role in Six1-mediated breast tumorigenesis. […] We have developed and optimized a 1536 well fluorescence-based HTS assay targeting the phosphatase activity of Eya2. Inhibitors found against Eya2 could serve as potential therapeutic tools to inhibit Six1-mediated breast tumorigenesis and to increase the efficiency of radiation and certain chemo therapy. These inhibitors could also be used as chemical probes to study the function of Eya2's phosphatase activity and its role in Six1-mediated breast tumorigenesis.
# The Eya2 enzyme was kindly provided by the laboratory of Dr. Rui Zhao. The 3-O-methyl-fluorescein phosphate (OMFP) substrate and all buffer reagents were purchased from Sigma Aldrich. qHTS Assay Setup: 1. Buffer- 50 mM HEPES pH 7.5, 50 mM NaCl, 5 uM MgCl2, 0.05% BSA, 1 mM DTT. 2. OMFP Stock- 10 mM solution prepared in 100% DMSO and stored in single use aliquots at -20C. Assay Procedure- 1. Dispense 1.5 ul per well of Eya2 at 0.2 uM in black medium binding 1536 well Greiner plate 2. Transfer 23 nl of compound and control compound (EGTA) to plate 3. Incubate at ambient for 10 minutes 4. Dispense 1.5 ul per well of OMFP at 50 uM 5. Incubate at ambient for 10 minutes 6. Read on ViewLux using Excitation = 485 nm, Emission = 525 nm
# Potency means the concentration at half of the fitted maximal effect.
SMILES,"activity, negative = inhibition",Potency
CCCCNS(=O)(=O)c1ccc(S(=O)(=O)n2cnc3ccccc32)cc1,inactive,
O=S1(=O)N=C(N(CCO)/N=C/c2ccccc2F)c2ccccc21,inactive,
O=C(O)C1CCC(CNS(=O)(=O)c2ccc(Br)cc2)CC1 (stereo not given),inactive,
COc1ccc(C(=O)OCc2cc(=O)n3ccsc3n2)cc1F,inactive,
COC(=O)[C@]1(Cc2ccccc2)N[C@H](CN(C)S(=O)(=O)c2ccc(OC(F)(F)F)cc2)[C@@H]2C(=O)N(Cc3ccccc3)C(=O)[C@@H]21,inactive,
Cn1c(-c2ccc(F)cc2)cc2onc(-c3ccccc3Cl)c2c1=O,inactive,
Cc1cc(=O)[nH]c(N/N=C/c2c(C)nn(-c3ccccc3Cl)c2Cl)n1,inactive,
CN(C)S(=O)(=O)c1ccc(C(=O)NCCN=C2NS(=O)(=O)c3ccccc32)cc1,inactive,
CN1CCN(C(=O)c2ccccc2NC(=O)COc2ccccc2Cl)CC1,inactive,
O=C(CCc1nnc2ccc(NCCCN3CCCC3=O)nn12)NCc1ccccc1Cl,inactive,
CCCc1nc(SCC(=O)Nc2ccccc2OC)c2c(=O)n(C)c(=O)n(C)c2n1,inactive,
Cc1c(C#N)c2ncn(CC#N)c(=O)c2n1-c1ccccc1,inactive,
NC(=O)Cn1nc([N+](=O)[O-])nc1Oc1ccc(Br)cc1,inactive,
CCN(CC)P(=O)(C(NC(=O)OC)C(F)(F)C(F)(F)C(F)(F)C(F)F)N(CC)CC (stereo not given),-3.75% [at 15.4 µM] (inactive),
COc1ccc(COC(=O)c2ccc(Cl)c(S(=O)(=O)N3CCOCC3)c2)cc1F,inactive,
Cc1noc(NS(=O)(=O)c2ccc(NC(=O)c3oc4ccc(F)cc4c3C)cc2)c1C,inactive,
CSc1cccc(NC(=O)CN2C(=O)COc3ccc(S(=O)(=O)N4CCOCC4)cc32)c1,inactive,
CC1=CCC2C(=O)N(c3cccc(C(=O)NC(C)c4ccccc4)c3)C(=O)C2C1 (stereo not given),inactive,
Cc1cc(SCC(=O)NCCN2C(=O)CSC2=O)nc2ccccc12,inactive,
COc1ccc2c(C)cc3nnnn3c2c1,inactive,
Cc1ccc(O)c(-c2cc(C(=O)Nc3c(C)n(C)n(-c4ccccc4)c3=O)[nH]n2)c1,inactive,
C#CCOCCOCCOCCNc1nc(N2CCN(C(=O)CCCCCCCCCCNC(=O)[C@H]([C@@H](C)CC)n3cc(CCCCN=C(N)N)nn3)CC2)nc(N2CCN(C(=O)CCCCCCCCCCNC(=O)[C@H](CO)n3cc(CCCSC)nn3)CC2)n1,,31.6 µM (active)
Cc1ccc(S(=O)(=O)N(CC(=O)N/N=C/c2ccc(F)cc2)c2cccc3cccnc23)cc1,inactive,
COCc1cc(=O)[nH]c(SC)n1,inactive,
COc1ccc(S(=O)(=O)N2CCN(C(=O)N(C)C)C2C)cc1 (stereo not given),inactive,

SMILES,"activity, negative = inhibition",Potency
O=C(O)c1cc(S(=O)(=O)Nc2ccc3cn[nH]c3c2)ccc1Br,inactive,
CCCN1Cc2cccc(C(=O)Nc3ccc(S(=O)(=O)N4CCCCCC4)cc3)c2C1=O,inactive,
CC1CC2C3CCC4=CC(=O)C=C[C@]4(C)[C@@]3(F)[C@@H](O)C[C@]2(C)[C@@]1(O)C(=O)CO (stereo not given in full),inactive,
O=c1ccc2cc(S(=O)(=O)N3CCN(c4ccccc4)CC3)ccc2o1,inactive,
CN(C)C(=O)CCc1ccc2c3c([nH]c2c1)[C@]1(C)[C@@H](C(=O)N2CCOCC2)C[C@H](CC(=O)NCCc2ccccn2)C(=O)N1CC3,inactive,
S=c1[nH]ccn1-c1ccc(Cl)cc1,inactive,
COc1ccc(C(C(=O)NC2CCCC2)N(CCCO)C(=O)Cn2nnc(-c3ccc(C)o3)n2)cc1 (stereo not given),inactive,
Cc1ccc(NC(=O)N2CCSc3ccccc32)cc1,inactive,
O=C(CCc1ccc(S(=O)(=O)N2CCOCC2)cc1)Nc1ccc2ccccc2c1,inactive,
CC(C)CCNC(=O)CCNS(=O)(=O)c1ccc(Cl)cc1,inactive,
COc1ccc(OC)c2c1sc(=NC(=O)CN1C(=O)CCC1=O)n2C,inactive,
COc1ccc(-c2nc3ccccc3n2CCC(C)C)cc1OC,inactive,
CCCCCCCNc1nc(Cl)nc(NCCO)n1,inactive,
CN(C)N(C)C(=O)C(O)(c1ccccc1)c1ccccc1,inactive,
O=C(Nc1ccc(OCC(=O)N2CCOCC2)cc1)c1cc(F)c(F)cc1Cl,inactive,
CC(C)(O)C#Cc1ncc(C(F)(F)F)cc1Cl,inactive,
CCOc1ccc(C(=O)CCC(=O)Nc2ccncc2)cc1,inactive,
NC(=O)C1CCCN(CC(=O)N2CCN(c3ccccc3)CC2)C1 (stereo not given),inactive,
CCN(CC)Cc1c(C(=O)N/N=C/c2cccc(OCc3ccc(F)cc3)c2)nnn1-c1nonc1N,inactive,
N#CCSc1nc(-c2ccccc2)nc2ccc(F)cc12,inactive,
O=C(c1ccc(Cl)cc1)N1N=C(c2ccccn2)CC1(O)C(F)(F)F (stereo not given),inactive,
CC(C)(C)c1cc2cccnc2n1Cc1ccccc1,inactive,
COc1ccc(C2OC(=O)CC2C(=O)NC(C)C)cc1 (stereo not given),inactive,
C=CCC1(CC=C)CCCN1C(=O)c1cc(COc2ccc(-n3cncn3)cc2)on1,inactive,
O=C1OCCN1C(=O)[C@H]1[C@H](c2ccc(F)cc2)C(c2ccccc2)=NN1c1ccc(Br)cc1,inactive,

SMILES,"activity, negative = inhibition",Potency
O=C(NCc1ccco1)C1CCCN1S(=O)(=O)c1ccccc1C(F)(F)F (stereo not given),inactive,
CN(C)/C(CN1CCCCC1)=C1\N=C(c2ccccc2)OC1=O,inactive,
COc1ccc(CCc2nnc(CCC(=O)NCc3cnn(-c4ccccc4C)c3)o2)cc1,inactive,
COc1ccc2[nH]c(C)c(CCN(Cc3cccs3)C(=S)Nc3ccccc3OC)c2c1,inactive,
CCC(CC)C(=O)Nc1ccc(S(=O)(=O)Nc2nccs2)cc1,inactive,
O=C(NC(Cc1c[nH]c2ccccc12)C(=O)O)/C(=C/c1ccco1)NC(=O)c1ccccc1 (stereo not given),inactive,
O=C1CCC([N+](=O)[O-])C(c2ccccc2Br)N1 (stereo not given),inactive,
CCOc1cc(-c2noc(CCCC(=O)NC3CCCCC3)n2)ccc1OC,inactive,
COc1ccc(C(=O)CCc2ccccc2O)c(OC)c1,inactive,
CCOC(=O)C1CN(S(=O)(=O)c2ccc(F)cc2)C1,inactive,
O=S(=O)(Nc1ccc2nc(-c3ccco3)[nH]c2c1)c1ccccc1,inactive,
CCOc1cc(/C=N/Nc2cc(C)nc3ccc(C)cc23)ccc1O,inactive,
Cc1ccc2nc(NC(=O)CSc3nc(=O)n(CCCN(C)C)c4c3CCC4)sc2c1,inactive,
CCCCOC(=O)Nc1nccs1,inactive,
Cc1ccc(OCc2nnc(NC(=O)OCC(C)C)s2)cc1,inactive,
CCN(CC)c1ccc(S(=O)(=O)N2CCOCC2)cc1NC(=O)CSc1cccc[n+]1[O-],inactive,
CC(C)=CCN1CCN(Cc2ccc(Oc3ncccn3)cc2)CC1CCO (stereo not given),inactive,
O=C(NCc1cc(C(F)(F)F)cc(C(F)(F)F)c1)C1CC(c2cccc(F)c2)=NO1 (stereo not given),inactive,
OCc1n[nH]c(CO)n1,inactive,
c1cc(-n2cnnn2)ccc1NC1=NCCC1,inactive,
O=C(NCCCCO)C(F)(F)C(F)(F)C(F)(F)C(=O)NCCCCO,inactive,
CC(=O)NCCC(=O)Nc1cc(S(=O)(=O)N2CCCCC2)ccc1Oc1cccc(C)c1,inactive,
CCC1(C)CC(=O)NC1=O (stereo not given),inactive,
CC(=O)/C(C)=N/O,inactive,
Cc1ccc(CNC(=O)CCS(=O)(=O)c2ccc3c(c2)CC(C)N3C(=O)C2CC2)o1 (stereo not given),inactive,

SMILES,"activity, negative = inhibition",Potency
Nc1ncnc2c1c(I)cn2[C@@H]1C[C@H](N)[C@@H](O)[C@H]1O,inactive,
O=C(COc1ccc([N+](=O)[O-])cc1)Nc1cccc(C(=O)Nc2ccccc2C(=O)O)c1,inactive,
Cc1cc(C(=O)Nc2ccc(C)c(S(=O)(=O)N3CCOCC3)c2)c2ccccc2n1,inactive,
COc1ccc(C(C#N)Nc2ccc(C)cc2)cc1 (stereo not given),inactive,
CCS(=O)(=O)c1ccc(-c2cccc(NC(=O)c3ccc(Br)o3)c2)nn1,inactive,
CCCCc1ccc(NC(=S)N2CCCC(CO)C2)cc1 (stereo not given),inactive,
CCOc1ccc(CCNC(=O)CN2C(=O)NC3(CCc4ccccc43)C2=O)cc1OCC (stereo not given),inactive,
COc1ccc(NS(=O)(=O)c2cc(NC(=O)COc3ccccc3F)ccc2OC)cc1,inactive,
CCNc1nc(Oc2ccc(C(=O)OC)cc2)nc(N2CCOCC2)n1,inactive,
O=C(NCc1cccnc1)c1ccc(CS(=O)(=O)c2ccc(Br)cc2)o1,inactive,
CC1CC(C)CN(CCCNC(=O)Cn2ncc3c([nH]c4ccccc43)c2=O)C1 (stereo not given),inactive,
C#CCOCCOCCOCCNc1nc(N2CCN(C(=O)CCCCCCCCCCNC(=O)[C@H](CCCCN)n3cc(C)nn3)CC2)nc(N2CCN(C(=O)CCCCCCCCCCNC(=O)[C@H](CO)n3cc(CCCSC)nn3)CC2)n1,inactive,
O=C(CNC(=O)OCc1ccccc1)Oc1cc2oc(=O)cc(-c3ccccc3)c2cc1Cl,inactive,
Cc1cc(C)nc(SC2CCCCC2NS(=O)(=O)c2ccc(Cl)cc2)n1 (stereo not given),inactive,
O=C(CN(C(=O)c1csnn1)c1cccc(F)c1)NCc1ccc(F)cc1,inactive,
C=CCC[C@@H](Cc1ccc(F)cc1)C(=O)OC[C@H](Cc1c[nH]c2ccccc12)NC(=O)[C@@H](CC=C)CC(=O)N(CCO)Cc1ccccc1,inactive,
CN(CC(=O)Nc1c(Cl)cccc1Cl)C(=O)CC1OC(=O)c2ccccc21 (stereo not given),inactive,
COC(=O)c1sc(NC(=O)COC(=O)C2CCC2)c(C(=O)OC)c1C,inactive,
CN(C)CCOc1cccc(Br)c1,inactive,
CC(=O)c1c(N2CCOCC2)nc(=S)n(Cc2ccccc2)c1C,inactive,
CC(C)C(NC(=O)c1c(F)cccc1F)C(=O)NNC(=O)c1ccccc1 (stereo not given),inactive,
Cc1ccc(C2(C(F)(F)F)N=C3Sc4cc(C)cc(C)c4N3C(=O)N2)cc1 (stereo not given),inactive,
O=C(NCc1ccccc1Cl)C(=O)NCC1CCCN1S(=O)(=O)c1cccs1 (stereo not given),inactive,
O=C(CN1CCN(S(=O)(=O)c2ccc3ccccc3c2)CC1)NC(=O)NC1CCCCC1,inactive,
Cc1ccc(NC(=O)CCNC(=O)c2ccc([N+](=O)[O-])cc2)cc1S(=O)(=O)N1CCOCC1,inactive,
